From PubChem BioAssay (Tox21) come the findings set out here.

Several values for one entry are separate records, joined by “and”; a condition that tells them apart may be missing. Equal entries are not always repeated. Records with an inconclusive call do not appear. Entries that show only a call come without a potency. Some structures have more than one record in an assay (separate samples or runs), and their calls can disagree. Activity calls are given as the source filed them. Calls follow the shape of the full dose curve.
Potency is read from the fitted curve at half-maximal effect.

The first assay is described as follows: qHTS assay for small molecule agonists of the p53 signaling pathway - cell viability (AID 651633). Also: nearly all actives have a fitted effect of over 30% in size. The settings on record: p53RE-bla HCT-116 viability, ATP luminescence, 16 h; series mostly up to 83.3 µM. The gist of the method:
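p53RE-bla cells were treated with compound for 16 hours at 37 C. Cytotoxicity was then measured as CellTiter-Glo luminescence after 30 min at room temperature.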
For `C=C(C)C(=O)OCC(C)O` (configuration not stated), the Potency result is “inactive”.

On to `CN1[C@@H]2CC(OC(=O)[C@H](CO)c3ccccc3)C[C@H]1[C@@H]1O[C@@H]12` (some centres not stated), for which the Potency entry was “inactive”.

For `C/C=C/C=C/C(=O)O`, the Potency result was “inactive”.

As to `C1=CC2C3C=CC(C3)C2C1` (configuration not stated), the Potency result was “inactive”.

Turning to `CCCC[P+](CCCC)(CCCC)CCCC`, the Potency result was “inactive”.

For the compound `C1CCC(C(CC2CCCCN2)C2CCCCC2)CC1` (configuration not stated), the Potency is 23.7 µM (active).

Turning to `O=S1(=O)OC(c2ccc(O)cc2)(c2ccc(O)cc2)c2ccccc21`, the Potency entry was “inactive”.

Turning to `Cc1ccc(S(=O)(=O)O)cc1`, the Potency result is “inactive”.

Regarding `CC/C(=C(\c1ccccc1)c1ccc(OCCN(C)C)cc1)c1ccccc1`, the Potency was 54.5 µM (active) [middle of 5 runs].

On to `CCCCCCc1ccc(O)cc1O`, for which the Potency result was “inactive and 54.6 µM (active) and 61.1 µM (active)”.

`C=C1CC[C@H](O)C/C1=C\C=C1/CCC[C@]2(C)[C@@H]([C@H](C)CCCC(C)C)CC[C@@H]12`: the Potency was 26.6 µM (active) and 60.6 µM (active).

Take `O=CC(=O)c1ccccc1`: the Potency result was “inactive”.

As for `CN[C@H]1CC[C@@H](c2ccc(Cl)c(Cl)c2)c2ccccc21`, the Potency was 29.8 µM (active).

Regarding `CCN(CC)C(=O)c1cccc(C)c1`, the Potency entry was “inactive”.

Regarding `CCCCC(CC)C(=O)O` (configuration not stated), the Potency entry is “inactive”.

For the compound `CC(C)NCC(O)c1ccc(O)c(O)c1` (configuration not stated), the Potency entry is “inactive”.

With `O=C1OC2(c3ccccc31)c1cc(Br)c(O)c(Br)c1Oc1c2cc(Br)c(O)c1Br`, the Potency entry was “inactive”.

A short description of another assay: qHTS assay for small molecules that induce genotoxicity in human embryonic kidney cells expressing luciferase-tagged ATAD5 - cell viability (AID 651634). Also: nearly all actives have a fitted effect of over 25% in size. The settings on record: HEK293T ATAD5-luc cells viability, CellTiter-Fluor, 15.5 h; series mostly up to 83.3 µM. Summed up:
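Cells (HEK293T, luciferase-tagged ATAD5) are seeded at 2,000 per well, dosed with compound or DMSO vehicle, and incubated 15.5 hr at 37C and 5% CO2. CellTiter-Fluor is added for 30 min before fluorescence is measured.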
With `O=C1NC(=O)C(c2ccccc2)(c2ccccc2)N1`, the Potency result was “inactive”.

As for `O=c1[nH]cnc2c1ncn2[C@H]1CC[C@@H](CO)O1`, the Potency result is “inactive”.

As for `C=C(C)C(=O)OCC(C)O` (configuration not stated), the Potency result is “inactive”.

On to `O=C(Nc1ncc([N+](=O)[O-])s1)c1cccs1`, for which the Potency was 26.6 µM (active).

`CN1[C@@H]2CC(OC(=O)[C@H](CO)c3ccccc3)C[C@H]1[C@@H]1O[C@@H]12` (some centres not stated): the Potency entry is “inactive”.

For `C/C=C/C=C/C(=O)O`, the Potency result is “inactive”.

Regarding `C1=CC2C3C=CC(C3)C2C1` (configuration not stated), the Potency result is “inactive”.

As for `CCCC[P+](CCCC)(CCCC)CCCC`, the Potency entry was “inactive”.

With `CN1CCC[C@H]1c1cccnc1`, the Potency result was “inactive”.

Take `C1CCC(C(CC2CCCCN2)C2CCCCC2)CC1` (configuration not stated): the Potency is 26.6 µM (active).

Consider `O=S1(=O)OC(c2ccc(O)cc2)(c2ccc(O)cc2)c2ccccc21`, for which the Potency is 48.6 µM (active) and 8.63 µM (active).

As for `Cc1ccc(S(=O)(=O)O)cc1`, the Potency entry is “inactive”.

In the case of `CC/C(=C(\c1ccccc1)c1ccc(OCCN(C)C)cc1)c1ccccc1`, the Potency is 29.8 µM (active) and 61.5 µM (active).

Take `CCCCCCc1ccc(O)cc1O`: the Potency result is “inactive”.

Consider `O=C1NS(=O)(=O)c2ccccc21`, for which the Potency entry is “inactive”.

Take `COc1ccc2cc(S(=O)(=O)N[C@H](CC(=O)N[C@H](Cc3ccc(CN4[C@H](C)CCC[C@@H]4C)cc3)C(=O)N(C)C(C)C)c3ccc4c(c3)OCO4)ccc2c1`: the Potency was 57.9 µM (active).

Turning to `F[B-](F)(F)F`, the Potency entry is “inactive”.

Turning to `CC(=O)CC(c1ccccc1)c1c(O)c2ccccc2oc1=O` (configuration not stated), the Potency result was “inactive”.

Consider `O=CC(=O)c1ccccc1`, for which the Potency result was “inactive”.

Take `CN[C@H]1CC[C@@H](c2ccc(Cl)c(Cl)c2)c2ccccc21`: the Potency result was “inactive”.

For `CCN(CC)C(=O)c1cccc(C)c1`, the Potency entry was “inactive”.

On to `CC(C)NCC(O)c1ccc(O)c(O)c1` (configuration not stated), for which the Potency entry is “inactive”.

With `O=C1OC2(c3ccccc31)c1cc(Br)c(O)c(Br)c1Oc1c2cc(Br)c(O)c1Br`, the Potency is 21.1 µM (active) and 1.56 µM (active) and 19.9 µM (active).

As to `CC(=O)CCC(=O)O`, the Potency entry is “inactive”.

Regarding `COc1ccc(CN(CCN(C)C)c2ccccn2)cc1`, the Potency result is “inactive”.

Take `CCN(Cc1c(F)cccc1Cl)c1c([N+](=O)[O-])cc(C(F)(F)F)cc1[N+](=O)[O-]`: the Potency result is “inactive”.

A further assay in a line: qHTS assay for small molecule disruptors of the mitochondrial membrane potential - cell viability (AID 720634). Also: nearly all actives have a fitted effect of over 20% in size. Conditions: HepG2 viability, ATP luminescence (CellTiter-Glo), 1 h; series mostly up to 83.2 µM. The gist of the method:
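Cytotoxicity was measured by ATP quantitation in HepG2 wells that had first been treated with compound for 1 hr and stained with m-MPI dye; CellTiter-Glo incubation was 30 min at room temperature.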
For the compound `O=C1NC(=O)C(c2ccccc2)(c2ccccc2)N1`, the Potency result is “inactive”.

As for `O=c1[nH]cnc2c1ncn2[C@H]1CC[C@@H](CO)O1`, the Potency entry is “inactive”.

`C=C(C)C(=O)OCC(C)O` (configuration not stated): the Potency entry was “inactive”.

Regarding `CC(C)c1c(C(=O)Nc2ccccc2)c(-c2ccccc2)c(-c2ccc(F)cc2)n1CC[C@@H](O)C[C@@H](O)CC(=O)O`, the Potency entry is “inactive”.

Consider `O=C(Nc1ncc([N+](=O)[O-])s1)c1cccs1`, for which the Potency was 15 µM (active).

Take `C/C=C/C=C/C(=O)O`: the Potency entry is “inactive”.

Take `C1=CC2C3C=CC(C3)C2C1` (configuration not stated): the Potency entry was “inactive”.

On to `CCCC[P+](CCCC)(CCCC)CCCC`, for which the Potency entry was “inactive”.

`CN1CCC[C@H]1c1cccnc1`: the Potency entry was “inactive”.

Take `Cc1ccc(S(=O)(=O)O)cc1`: the Potency entry was “inactive”.

For `CC/C(=C(\c1ccccc1)c1ccc(OCCN(C)C)cc1)c1ccccc1`, the Potency is 54.8 µM (active) and 61.1 µM (active).

As to `O=C1NS(=O)(=O)c2ccccc21`, the Potency result was “inactive”.

Turning to `COc1ccc2cc(S(=O)(=O)N[C@H](CC(=O)N[C@H](Cc3ccc(CN4[C@H](C)CCC[C@@H]4C)cc3)C(=O)N(C)C(C)C)c3ccc4c(c3)OCO4)ccc2c1`, the Potency entry was “inactive”.

Take `C=C1CC[C@H](O)C/C1=C\C=C1/CCC[C@]2(C)[C@@H]([C@H](C)CCCC(C)C)CC[C@@H]12`: the Potency result is “inactive”.

As to `F[B-](F)(F)F`, the Potency entry is “inactive”.

`CC(=O)CC(c1ccccc1)c1c(O)c2ccccc2oc1=O` (configuration not stated): the Potency result was “inactive”.

As to `O=CC(=O)c1ccccc1`, the Potency result was “inactive”.

Turning to `CN[C@H]1CC[C@@H](c2ccc(Cl)c(Cl)c2)c2ccccc21`, the Potency entry was “inactive”.

As to `CCN(CC)C(=O)c1cccc(C)c1`, the Potency result is “inactive”.

Regarding `CCCCC(CC)C(=O)O` (configuration not stated), the Potency result was “inactive”.

In the case of `CC(C)NCC(O)c1ccc(O)c(O)c1` (configuration not stated), the Potency entry is “inactive”.

As to `O=C1OC2(c3ccccc31)c1cc(Br)c(O)c(Br)c1Oc1c2cc(Br)c(O)c1Br`, the Potency result is “inactive”.

Regarding `CC(=O)CCC(=O)O`, the Potency result is “inactive”.

With `CCN(Cc1c(F)cccc1Cl)c1c([N+](=O)[O-])cc(C(F)(F)F)cc1[N+](=O)[O-]`, the Potency entry is “inactive”.
